Measurements: PubChem BioAssay (Tox21)
Records with an inconclusive call do not appear. Active and inactive are the calls of the source. Calls follow the shape of the dose curve; as a rule, active = well fitted curve in the direction sought with a large enough effect in the repeat runs; inconclusive = weak or mixed curves; inactive = no such curve, though single readings can be large; an effect the other way counts as inactive or inconclusive.

Key:
[1] = Human pregnane X receptor (PXR) small molecule agonists, qHTS cell viability counter screen (AID 1346977); also: nearly all actives have a fitted effect of over 50% in size; also: potency is read from the fitted curve at half-maximal effect
Summary of the method: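 PXR-Luc HepG2 cells in medium with 5% charcoal-stripped FBS were pre-incubated 5hr, then exposed to compounds for 24hr at 37C. Viability was read in the same wells by CellTiter-Fluor fluorescence, reagent added after 23hr with a 1hr incubation.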

[2] = Caspase-3/7 induction in HepG2 cells by small molecules, qHTS assay (AID 1346978); also: nearly all actives have a fitted effect of over 15% in size
Summary of the method: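 Wild-type HepG2 cells (2,000/well) were settled 5 h at 37 C, 5% CO2, then exposed to compounds in DMSO for 17 h. Caspase-3/7 activity was read by luminescence 30 min after adding Caspase-Glo 3/7 reagent at room temperature.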

[3] = Caspase-3/7 induction in CHO-K1 cells by small molecules, qHTS cell viability counter screen (AID 1346979); also: nearly all actives have a fitted effect of over 35% in size; also: potency is read from the fitted curve at half-maximal effect
Summary of the method: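 Wild-type CHO-K1 cells were seeded at 1,500 per well, rested 5hr at 37 C, then exposed to compounds in DMSO. After 16hr, CellTiter-Fluor reagent was added and fluorescence read 1hr later as the viability measure.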

[4] = Caspase-3/7 induction in CHO-K1 cells by small molecules, qHTS assay (AID 1346980); also: nearly all actives have a fitted effect of over 15% in size
Summary of the method: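 Wild-type cells were seeded at 1,500 per well and settled 5 hr at 37 C, 5% CO2, then exposed to DMSO-dissolved compounds for 17 hr. Caspase-Glo 3/7 reagent was added, and luminescence was read after 30min at room temperature.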

[5] = molecular target: Nuclear receptor subfamily 1 group I member 2 (Homo sapiens) (UniProt O75469); test: Human pregnane X receptor (PXR) small molecule agonists, qHTS assay (AID 1346982); also: nearly all actives have a fitted effect of over 35% in size; also: potency is read from the fitted curve at half-maximal effect
Chain of Nuclear receptor subfamily 1 group I member 2 (Homo sapiens) (O75469 whole entry, looked up): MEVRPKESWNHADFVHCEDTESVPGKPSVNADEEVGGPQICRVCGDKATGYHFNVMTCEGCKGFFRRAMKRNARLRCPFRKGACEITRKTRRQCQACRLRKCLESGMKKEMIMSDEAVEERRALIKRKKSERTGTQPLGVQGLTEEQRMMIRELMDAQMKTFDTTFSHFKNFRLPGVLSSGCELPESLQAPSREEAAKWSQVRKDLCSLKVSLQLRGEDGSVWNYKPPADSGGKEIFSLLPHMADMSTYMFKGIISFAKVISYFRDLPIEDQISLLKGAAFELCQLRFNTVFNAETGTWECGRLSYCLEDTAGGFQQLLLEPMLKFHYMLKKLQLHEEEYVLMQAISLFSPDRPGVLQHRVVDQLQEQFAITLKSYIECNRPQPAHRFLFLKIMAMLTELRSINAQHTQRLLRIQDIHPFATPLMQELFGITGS
Summary of the method: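 Agonist mode qHTS: PXR-Luc HepG2 cells plated 5 hr before DMSO-dissolved compounds were pinned in, cultured 24 hr at 37 C, 5% CO2; ONE-Glo luminescence readout.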

[6] = molecular target: Cytochrome P450 2D6 (Homo sapiens) (UniProt P10635); test: Cytochrome P450 Family 2 Subfamily D Member 6 (CYP2D6) small molecule antagonists: luciferase reporter qHTS assay (AID 1671196); also: nearly all actives have a fitted effect of over 50% in size; also: potency is read from the fitted curve at half-maximal effect
Chain of Cytochrome P450 2D6 (Homo sapiens) (P10635 whole entry, looked up): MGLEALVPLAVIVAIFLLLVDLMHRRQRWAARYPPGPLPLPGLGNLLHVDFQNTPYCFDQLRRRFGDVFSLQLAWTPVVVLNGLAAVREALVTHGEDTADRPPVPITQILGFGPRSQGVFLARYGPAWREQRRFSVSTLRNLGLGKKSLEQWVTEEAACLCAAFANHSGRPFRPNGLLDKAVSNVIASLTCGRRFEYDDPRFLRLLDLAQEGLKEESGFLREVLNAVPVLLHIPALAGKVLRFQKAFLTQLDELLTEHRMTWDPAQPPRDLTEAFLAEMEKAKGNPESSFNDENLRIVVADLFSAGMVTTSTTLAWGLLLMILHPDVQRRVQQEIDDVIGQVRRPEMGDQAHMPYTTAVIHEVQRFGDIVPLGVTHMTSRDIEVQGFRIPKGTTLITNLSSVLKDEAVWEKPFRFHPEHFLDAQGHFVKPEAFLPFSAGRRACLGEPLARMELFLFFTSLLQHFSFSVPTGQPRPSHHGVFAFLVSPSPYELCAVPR
Summary of the method: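 P450-Glo format: CYP2D6 converts a proluciferin substrate to luciferin in an NADPH-driven reaction lasting 1 h at room temperature. Light output, proportional to CYP2D6 activity, reflects interference by test chemicals.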

[7] = molecular target: Nuclear receptor subfamily 1 group I member 2 (Rattus norvegicus) (UniProt Q9R1A7); test: Rat pregnane X receptor (rPXR) activation by small molecules, qHTS assay (AID 1346983); settings: rPXR luciferase reporter cells, One-Glo luminescence, 24 h; max activation: hits give high values; also: nearly all actives have a fitted effect of over 20% in size; also: potency is read from the fitted curve at half-maximal effect
Chain of Nuclear receptor subfamily 1 group I member 2 (Rattus norvegicus) (Q9R1A7 whole entry, looked up): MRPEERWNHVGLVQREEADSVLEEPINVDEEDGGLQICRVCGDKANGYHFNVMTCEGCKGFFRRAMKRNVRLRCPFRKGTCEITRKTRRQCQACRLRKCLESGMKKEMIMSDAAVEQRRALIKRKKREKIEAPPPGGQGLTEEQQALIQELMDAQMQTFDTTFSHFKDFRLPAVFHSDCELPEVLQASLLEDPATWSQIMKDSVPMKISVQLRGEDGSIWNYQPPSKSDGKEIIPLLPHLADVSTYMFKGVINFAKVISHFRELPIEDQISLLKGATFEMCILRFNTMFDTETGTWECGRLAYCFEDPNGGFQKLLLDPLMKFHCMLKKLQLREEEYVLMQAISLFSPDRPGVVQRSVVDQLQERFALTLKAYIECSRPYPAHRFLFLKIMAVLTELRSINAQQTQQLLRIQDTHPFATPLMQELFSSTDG
Summary of the method: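 Cell-based rPXR luciferase reporter assay, 2,000 cells per well, rested 5hr at 37 C before compound addition in DMSO, then 24 hr at 37 C. One-Glo reagent was added and luminescence read after 30 min at room temperature.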

[8] = Caspase-3/7 induction in HepG2 cells by small molecules, qHTS cell viability counter screen (AID 1346981); also: nearly all actives have a fitted effect of over 30% in size; also: potency is read from the fitted curve at half-maximal effect
Summary of the method: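 Steps: seed 2,000 HepG2 cells per well; incubate 5 hr at 37 C; pin-add compounds in DMSO; incubate 16 hr; add CellTiter-Fluor; after 1 hr at 37 C and 5% CO2, read fluorescence.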

[9] = molecular target: Nuclear receptor subfamily 1 group I member 2 (Homo sapiens) (UniProt O75469); test: CYP3A4 induction through human pregnane X receptor (PXR) by small molecules, qHTS assay (AID 1346984); also: nearly all actives have a fitted effect of over 40% in size; also: potency is read from the fitted curve at half-maximal effect
Summary of the method: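 Steps: seed DPX-2 cells, 5 hr at 37C; pin-transfer compounds; 24 hr at 37C; add Luciferin-IPA (3uM final), 3 hr at 37C; add One-Glo, 30 min RT; read luminescence.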

[10] = molecular target: Nuclear receptor subfamily 1 group I member 2 (Homo sapiens) (UniProt O75469); test: Human pregnane X receptor (PXR) activation by small molecules, qHTS assay (AID 1346985); also: nearly all actives have a fitted effect of over 40% in size; also: potency is read from the fitted curve at half-maximal effect
Summary of the method: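 DPX-2 cells (HepG2 co-transfected with a PXR response element and a CYP3A4-promoter luciferase construct) were seeded at 2,000 per well, rested 5 hr at 37C, then exposed to DMSO-dissolved compounds for 24 hr. Activation was read as luciferase luminescence.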
% is scaled to controls: 0 for no effect and ±100 for the full control effect.

CC(CC=O)c1ccccc1 (configuration not stated)
inactive: Potency [1] | Potency [2] | Potency [3] | Potency [4] | Potency [6]
active: Potency [5] 61.1 µM

O=C1c2ccccc2S(=O)(=O)N1CCCCN1CCN(c2ncccn2)CC1
inactive: Potency [1] | Potency [2] | Potency [3] | Potency [4] | max activation [7] 0.873%

CCCCCC[C@@H](O)C/C=C\CCCCCCCC(=O)OC
inactive: Potency [1] | Potency [2] | Potency [3] | Potency [4] | Potency [5] | Potency [6]

CCCCCCCCCCCCCCOS(=O)(=O)O
inactive: Potency [1] | Potency [2] | Potency [4] | Potency [8] | Potency [5] | Potency [6]

COc1cc(C(=O)OCCCN2CCCN(CCCOC(=O)c3cc(OC)c(OC)c(OC)c3)CC2)cc(OC)c1OC
inactive: Potency [2] | Potency [4]
active: Potency [3] 23.7 µM | Potency [8] 26.6 µM | Potency [5] 29.8 µM

Brc1c2ccccc2cc2ccccc12
active: Potency [5] 61.8 µM
inactive: Potency [1] | Potency [3] | Potency [4] | Potency [8]

COC(=O)C1=C(C)NC(COC(N)=O)=C(C(=O)OC(C)C)C1c1cccc(Cl)c1Cl (configuration not stated)
inactive: Potency [1] | Potency [4]
active: Potency [3] 13.3 µM

O=C(O)C1(C(=O)Nc2ccc(Cl)cc2Cl)CC1
active: Potency [5] 24.3 µM
inactive: Potency [1] | Potency [2] | Potency [4] | Potency [8]

CCCCNc1ccc(C(=O)OCCOCCOCCOCCOCCOCCOCCOCCOCCOC)cc1
inactive: Potency [1] | Potency [2] | Potency [4] | Potency [8] | Potency [5] | max activation [7] -3.41% | Potency [9] | Potency [10] | Potency [6]

CN(C)c1ccc(CCO)cc1
inactive: Potency [2] | Potency [3] | Potency [4] | Potency [8] | Potency [5]

COc1cc2nc(N3CCN(C(=O)C4COc5ccccc5O4)CC3)nc(N)c2cc1OC (configuration not stated)
active: Potency [1] 26.6 µM
inactive: Potency [2] | Potency [4] | max activation [7] -0.947% | Potency [6]

CCCCCCCCCCCCCCCCOS(=O)(=O)O
inactive: Potency [1] | Potency [2] | Potency [4] | Potency [8] | Potency [5]

CC(C)(COC(=O)c1ccccc1)COC(=O)c1ccccc1
inactive: Potency [1] | Potency [2] | Potency [4] | Potency [8] | Potency [5] | Potency [6]

OC(CN1CCC(Cc2ccc(F)cc2)CC1)c1ccc(Cl)cc1 (configuration not stated)
inactive: Potency [2] | Potency [4] | Potency [5] | max activation [7] -1.2% | Potency [10]
active: Potency [1] 29.8 µM

CCCOC(C(=O)OC1CCN(C)CC1)(c1ccccc1)c1ccccc1
inactive: Potency [2] | Potency [4]
active: Potency [1] 23.7 µM | Potency [7] 15.8 µM | Potency [9] 28.2 µM | Potency [10] 14.1 µM | Potency [6] 7.76 µM

O=C(c1ccc(F)cc1)C1CCN(CCn2c(=S)[nH]c3ccccc3c2=O)CC1
inactive: Potency [1] | Potency [2] | Potency [4] | Potency [8] | max activation [7] 1.09%
active: Potency [5] 10.6 µM

Nc1cc(C(=O)O)c(O)c(S(=O)(=O)O)c1
inactive: Potency [1] | Potency [2] | Potency [4] | Potency [8]
active: Potency [6] 35.1 µM

CCOC(=O)C1=C[C@]2(CC)CCCN3CCc4c(n1c1ccccc41)[C@@H]32
active: Potency [1] 26.6 µM | Potency [5] 2.37 µM | Potency [6] 2.75 µM
inactive: Potency [2] | Potency [4] | Potency [8]

CCCCCCCCCc1ccc(OCCOCCO)cc1
inactive: Potency [4] | max activation [7] -12.1% | Potency [9] | Potency [10]
active: Potency [1] 5.74 µM | Potency [3] 18.1 µM | Potency [8] 20.4 µM | Potency [5] 6.44 µM

CCc1cc(C2=C(C(=O)O)N(c3ccccc3C(F)(F)F)S(=O)(=O)c3ccccc32)cc2c1OCO2
active: Potency [3] 30.3 µM | Potency [8] 15.2 µM
inactive: Potency [2] | Potency [4] | Potency [5]

CNCCCN1c2ccccc2CCc2ccccc21
inactive: Potency [4] | Potency [5] | max activation [7] -1.95% | Potency [9] | Potency [10]
active: Potency [1] 23.7 µM

C[C@H]1C[C@H]2[C@@H]3CCC4=CC(=O)C=C[C@]4(C)[C@@]3(Cl)[C@@H](O)C[C@]2(C)[C@@]1(O)C(=O)CO
active: Potency [7] 5.62 µM | Potency [9] 15.8 µM | Potency [10] 11.2 µM | Potency [6] 30.9 µM
inactive: Potency [1] | Potency [2] | Potency [4] | Potency [8]

CC(C)=CCC/C(C)=C/CC/C(C)=C/CO
active: Potency [5] 43.3 µM
inactive: Potency [1] | Potency [2] | Potency [4]

CN(C)CCCN1c2ccccc2Sc2ccccc21
active: Potency [1] 23.7 µM
inactive: Potency [2] | Potency [4] | Potency [8] | max activation [7] -2.41%

CCOc1ccc(N)c([N+](=O)[O-])c1
inactive: Potency [1] | Potency [2] | Potency [4] | Potency [5]
active: Potency [6] 71 µM

COc1ccc(C(=O)c2ccc(OC)cc2O)c(O)c1
active: Potency [5] 27.5 µM
inactive: Potency [1] | Potency [2] | Potency [4]

Clc1ccc2c(c1)CCc1cccnc1C2=C1CCNCC1
active: Potency [1] 29.8 µM | Potency [10] 14.1 µM
inactive: Potency [4] | Potency [5] | max activation [7] -7.49%

CCOC(=O)COC(=O)c1cc(Oc2ccc(C(F)(F)F)cc2Cl)ccc1[N+](=O)[O-]
inactive: Potency [1] | Potency [2] | Potency [4] | Potency [8]
active: Potency [5] 30.6 µM | Potency [6] 15.9 µM

C/C=C(/C(=C/C)c1ccc(OC(C)=O)cc1)c1ccc(OC(C)=O)cc1
inactive: Potency [1] | Potency [2] | Potency [4] | Potency [8] | Potency [5]
